Source: PubChem BioAssay
PAX8 reporter = inhibitors of PAX8-driven TPO luciferase reporter, primary screen, RMG-I cells, single concentration. 360,000 tested, 1.2% active. SteadyGlo, 24 h. inhibition, % at 12.6 µM. AID 652154, 2013;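 active = mean replicate inhibition at least 60% with every replicate also reaching 60%; inconclusive = only one of the two criteria is met; inactive = mean below 60% and not all replicates reaching 60%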;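 also: luciferase light reporting Pax8 driven TPO promoter activity; plate controls were median of neutral control wells for no effect and mitoxantrone controls for full effect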
Peg3 prom inh-1 = Peg3 promoter-driven luciferase inhibitors, primary screen, cell-based, HeLa, luciferase luminescence. inhibition, % at 20 µM. 360,000 tested, 1.7% active. HeLa PEG-Prom luciferase reporter, overnight;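 active = inhibition of at least 50% at 20 µM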
MITF TRPM1 inh = inhibitors of MITF-dependent TRPM1 promoter reporter, primary screen, cell-based, SK-MEL-5, single point, luciferase | AID 488899, 2010 | SK-MEL-5 TRPM1 promoter luciferase, 24 h | 330,000 tested, 0.83% active | inhibition, % at 12.5 µM;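 active = mean inhibition across replicates of 60% or more, whatever share of single replicates reaches that level; inconclusive = some that reach 60%, reason not given; inactive = mean inhibition across replicates below 60%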
EBV LMP1 NFkB = EBV LMP1-driven NF-kappaB luciferase reporter inhibitors, primary screen, cell-based, luminescence, single point | LMP1-induced NF-kappaB luciferase reporter cells | inhibition, % at 12.5 µM | 350,000 tested, 0.69% active | AID 504558, 2011; in the data active = inhibition above about 41%; inconclusive = no clear call, values can overlap the other calls;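 also: 0% = neutral control wells and 100% = reference inhibitor control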
HIF-2a inh = HIF-2a reporter inhibitors, primary screen, luminescence, 786-0 RCC cells; 786-0 RCC cells HIF-2a reporter, luciferase luminescence, overnight; 360,000 tested, 0.72% active; inhibition, % at 18.8 µM;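 active = inhibition of the luminescence signal of 40% or more relative to plate controls, in a single-dose primary screen at 18.75 µM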
Shn3 3UTR inh = reduction of Shn3 3'UTR firefly luciferase signal, primary screen, Schnurri-3 inhibitor project, cell-based, Clone20 osteoblasts, set 2; Clone20 osteoblast Shn3 3'UTR firefly luciferase, 24 h; inhibition, % at 12.5 µM; 360,000 tested, 0.52% active; AID 588674, 2011;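 active = mean inhibition of at least 75% with every replicate also reaching 75%; inconclusive = mean inhibition at least 75% but some replicate below; inactive = mean inhibition below 75%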;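 also: 0% = median of neutral control wells and 100% = pilot-screen positive control compound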
Peg3 prom inh-2 = Peg3 promoter reporter inhibitors, retest, confirmation, cell-based, HeLa, luciferase reporter, single concentration. shares compounds with Peg3 prom inh-1. HeLa PEG-Prom luciferase reporter, luminescence, overnight. inhibition, % at 20 µM. 1,300 tested, 84% active;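 active = at 20 µM dose, 40% or more inhibition averaged across four replicates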
The depositor's hits bear a star; ? = inconclusive; · = no result given. Hits are enriched below; roughly 2.8% of the tested compounds scored in any of these assays.

SMILES	PAX8 reporter	Peg3 prom inh-1	MITF TRPM1 inh	EBV LMP1 NFkB	HIF-2a inh	Shn3 3UTR inh	Peg3 prom inh-2
Cc1ccc(-c2nc3sc(C(N)=O)c(N)c3c3c2CCCC3)cc1	29.8	26.1	-2.9	-2.4	12.1	-13.3	·
O=C(C[C@@H]1C=C[C@@H](NC(=O)Nc2ccc3c(c2)OCO3)[C@H](CO)O1)NCCCN1CCOCC1	-5.4	·	·	·	·	·	·
O=C([C@H]1[C@H](CO)[C@H]2Cn3c(cccc3=O)[C@@H]1N2CC1CC1)N1CCc2ccccc2C1	10.9	·	·	·	·	·	·
C[C@@H]1CCCCO[C@@H](CN(C)C(=O)c2ccccc2)[C@@H](C)CN([C@@H](C)CO)C(=O)c2cc(NC(=O)Nc3ccc(C(F)(F)F)cc3)ccc2O1	85.6*	·	·	·	·	·	·
COc1ccccc1Sc1nc(-c2ccccn2)ncc1OC	-1.8	-5.2	33.6	8.5	2.8	25.9	·
CCN(Cc1ccccc1)S(=O)(=O)c1ccc(C(=O)N(CCCN(C)C)c2nc3cc4c(cc3s2)OCCO4)cc1	-2.3	53.3*	44.6	-33.7	-42.2	-18.0	72.5*
CCCOc1ccc(NC(=O)CC2C(=O)N(CC)C(=S)N2CCCN2CCN(Cc3ccccc3)CC2)cc1 (stereo not given)	37.7	76.0*	73.3*	-40.6	7.7	0.7	80.3*
CS(=O)(=O)c1ccc(C(=O)OCC(=O)NC(=O)C2CCCCC2)cc1[N+](=O)[O-]	56.4	98.2*	66.5*	-2.6	17.8	36.7	·
CN1CCN(CCNC(=O)c2ccc3nc(-c4ccc(F)cc4)c(-c4ccc(F)cc4)nc3c2)CC1	-1.1	74.4*	89.4*	-5.1	-5.3	-3.1	90.0*
Oc1cccc(C(Nc2nccs2)c2ccc3cccnc3c2O)c1 (stereo not given)	74.6*	55.7*	47.8	50.6*	15.7	91.1*	85.5*
O=C(O)c1ccc(C(=O)C(=O)c2ccccc2)cc1	16.2	-11.2	-9.7	-0.2	12.4	5.0	·
CO[C@@H]1CN(C)C(=O)c2ccc(NS(=O)(=O)CC(F)(F)F)cc2OC[C@H](C)N(C)C[C@H]1C	23.5	·	·	·	·	·	·
CC1(C)CC[C@]2(C(=O)O[C@@H]3OC(CO)[C@@H](O)[C@H](O)[C@H]3O)CC[C@]3(C)C(=CCC4[C@@]5(C)CC[C@H](O[C@@H]6OC(C(=O)O)[C@@H](O)[C@H](O)[C@H]6O)C(C)(C)C5CC[C@]43C)[C@@H]2C1 (stereo not given in full)	-6.6	-9.4	1.6	-33.4	1.2	-15.1	·
CN(C)CCCNC(=O)C[C@H]1C[C@H](C(=O)N2CCCCC2)[C@@]2(CCc3ccccc3)c3[nH]c4cc(-c5ccco5)ccc4c3CCN2C1=O	27.0	95.1*	92.4*	-12.8	-15.5	16.0	·
Cc1ccc2nc(N(CCCN(C)C)C(=O)c3ccc4c(c3)CCCC4)sc2c1	-11.1	107.6*	?	-10.1	3.8	2.9	97.9*
C[C@@H]1CCCCO[C@@H](CN(C)Cc2ccccc2)[C@@H](C)CN([C@@H](C)CO)C(=O)c2cc(NC(=O)Nc3ccc(C(F)(F)F)cc3)ccc2O1	52.0	·	·	·	·	·	·
COC(=O)C[C@@H]1CC[C@H]2[C@@H](COc3ccc(NC(=O)Nc4cccc(C#N)c4)cc3C(=O)N2C)O1	-9.8	·	·	·	·	·	·
Cc1noc(C)c1NC(=O)Nc1ccc2c(c1)CC(=O)N([C@@H](C)CO)C[C@H](C)[C@H](CN(C)C(=O)Nc1ccccc1)O2	10.6	·	·	·	·	·	·
C[C@H](CO)N1C[C@H](C)[C@H](CN(C)C(=O)Nc2cccc3ccccc23)Oc2ccc(NC(=O)Cc3ccccc3)cc2C1=O	30.1	·	·	·	·	·	·
Cc1ccc(Cn2c(CCNc3nc(-c4ccc(Cl)c([N+](=O)[O-])c4)cs3)nc3cc(Cl)c(Cl)cc32)cc1	4.2	72.7*	3.3	2.2	-6.4	-16.7	34.8
CC(NS(=O)(=O)OCC(Cl)(Cl)Cl)c1ccc(C(C)(C)C)cc1 (stereo not given)	-1.1	56.0*	-1.1	9.4	24.9	10.2	48.6*
CCN(CC)S(=O)(=O)c1cccc(C(=O)N/N=C(\C)c2ccc(O)cc2O)c1	35.0	52.4*	70.9*	-15.5	13.2	93.5*	65.2*
CN(C)CCNC(=O)c1cccc2nc3cccc(F)c3nc12	7.3	105.0*	76.6*	-1.5	-4.2	90.7*	98.5*
CN=c1scc(-c2ccccc2F)n1/N=C/c1ccc[nH]1	95.6*	90.7*	90.3*	82.5*	92.0*	73.4	92.1*
C[C@@H]1CN([C@@H](C)CO)C(=O)c2cc(NC(=O)Nc3ccc(F)cc3)ccc2O[C@H]1CN(C)Cc1ccc2c(c1)OCO2	-1.3	·	·	·	·	·	·
SMILES	PAX8 reporter	Peg3 prom inh-1	MITF TRPM1 inh	EBV LMP1 NFkB	HIF-2a inh	Shn3 3UTR inh	Peg3 prom inh-2
COc1ccc(C(=O)NC(=O)Nc2cc(C)ccn2)cc1	·	72.4*	70.2*	68.0*	-24.4	23.7	38.0
COc1ccc(S(=O)(=O)N(C)C[C@H]2Oc3ccc(NC(=O)CCN4CCOCC4)cc3CC(=O)N([C@H](C)CO)C[C@H]2C)cc1	-14.6	·	·	·	·	·	·
COc1cc(NC(C)CCCNC(C)C)c2ncccc2c1OC (stereo not given)	30.2	27.3	30.9	5.6	14.5	11.5	·
C=CCn1c(SCC(=O)c2[nH]c(C)c(C(=O)OCC)c2C)nc2scc(-c3ccc(OC)c(OC)c3)c2c1=O	22.1	86.3*	102.0*	-0.9	8.8	79.7	11.4
CCC(=O)N1CC2(C1)[C@@H](c1ccccc1)[C@H](CO)N2CCC(F)(F)F	-8.3	·	·	·	·	·	·
CC(C)n1cc(CN2CCC(C(=O)Nc3cccc(-c4cccc(Cl)c4)c3)CC2)cn1	·	110.6*	38.3	2.0	16.0	18.2	98.1*
CCOc1ccc(-n2cc(-c3ccccc3)c3c(N4CCOCC4)ncnc32)cc1	3.4	51.1*	10.6	14.8	17.7	79.1	60.2*
O=C(Nc1cccc(C(=O)NC2CCCCC2)c1)c1ccccc1	1.5	-8.2	-2.8	-4.6	4.8	-3.1	·
O=c1cc2oc3cc(O)c(O)cc3c(-c3ccccc3[N+](=O)[O-])c-2cc1O	101.9*	60.3*	44.7	23.2	16.9	25.5	74.7*
Cc1c(O)ccc2c(-c3ccccc3)cc(=O)oc12	12.2	14.6	1.6	2.3	6.2	5.6	·
C[C@H](NC(=O)C[C@@H]1CC[C@H](NC(=O)C2CCC2)[C@@H](CO)O1)c1ccccc1	8.4	·	·	·	·	·	·
CC1CCc2cc(F)ccc2N1C(=O)CSc1nnc2c(n1)[nH]c1ccc(F)cc12 (stereo not given)	·	99.8*	17.5	-23.5	3.2	10.5	23.3
C[C@@H]1CN([C@@H](C)CO)C(=O)c2cccc(NS(=O)(=O)c3ccc(Cl)cc3)c2O[C@@H]1CN(C)C	-11.9	·	·	·	·	·	·
NC(=O)c1sc2nccc(Nc3ccccc3)c2c1N	·	-40.6	-19.3	65.3*	-15.3	-7.6	·
COc1cc(/C=N\NC(=O)c2ccc(Cn3nc([N+](=O)[O-])c(Cl)c3C)o2)ccc1O	·	3.7	-0.3	8.3	8.5	2.8	·
COc1cccc(C(=O)c2sc(NC(C)C)nc2N)c1	·	105.1*	4.4	-71.6	-92.8	-49.0	76.3*
